Reference: PubChem BioAssay (NCATS)
Inconclusive results are not listed. Calls of active or inactive are those of the source. Calls follow the shape of the dose curve; as a rule, active = well fitted curve in the direction sought with a large enough effect; inconclusive = small, poorly fitted or top-dose-only effect, or another doubt; inactive = no such curve, though single readings can be large; an effect the other way counts as inactive or inconclusive. Where a SMILES comes first, the peptide text is derived from it.

Columns and labels:
NIH3T3 = test: qHTS assay to identify novel small-molecules to repurpose for Merkel cell carcinoma treatment (AID 1296009); settings: MCC and control cell lines, CellTiter-Glo viability, 72 h; at 44.8 µM (top of the series) unless noted; also: nearly all actives have a fitted effect of over 60% in size
Procedure, shortened: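 72 hr, 37 degree celsius; NPC 8-pt / MIPE 11-pt dose response; compound pinned in DMSO; CellTiter-Glo, 10 min RT, luminescence; normalized to no-cell and DMSO controls.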

C33A = test: Primary qHTS to identify gynecologic anti-cancer compounds using libraries of approved drugs and bioactive compounds (AID 1345084); settings: Gynecologic cancer cell panel viability, ATPlite luminescence, 48 h; series mostly up to 57.5 µM; also: % is scaled to controls: 0 for no effect and ±100 for the full control effect; nearly all actives have a fitted effect of over 55% in size
Procedure, shortened: (§1)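 48 h compound exposure at 37 C, 5% CO2; five-point qHTS. ATPlite luminescence readout of cell ATP.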

CAOV3 = test: as above; settings: Gynecologic cancer cell panel viability, ATPlite luminescence, 48 h; series mostly up to 57.5 µM
Procedure, shortened: as §1

CASKI = test: as above; settings: Gynecologic cancer cell panel viability, ATPlite luminescence, 48 h; series mostly up to 57.5 µM
Procedure, shortened: as §1

Es-2 = test: as above; settings: Gynecologic cancer cell panel viability, ATPlite luminescence, 48 h; series mostly up to 57.5 µM
Procedure, shortened: as §1

HeLa = test: as above; settings: Gynecologic cancer cell panel viability, ATPlite luminescence, 48 h; series mostly up to 57.5 µM
Procedure, shortened: as §1

Hek293T = test: as above; settings: Gynecologic cancer cell panel viability, ATPlite luminescence, 48 h, control line for the selectivity index; series mostly up to 57.5 µM
Procedure, shortened: as §1

JEG-3 = test: as above; settings: Gynecologic cancer cell panel viability, ATPlite luminescence, 48 h; series mostly up to 57.5 µM
Procedure, shortened: as §1

OV90 = test: as above; settings: Gynecologic cancer cell panel viability, ATPlite luminescence, 48 h; series mostly up to 57.5 µM
Procedure, shortened: as §1

PA-1 = test: as above; settings: Gynecologic cancer cell panel viability, ATPlite luminescence, 48 h; series mostly up to 57.5 µM
Procedure, shortened: as §1

Tov-21-G = test: as above; settings: Gynecologic cancer cell panel viability, ATPlite luminescence, 48 h; series mostly up to 57.5 µM
Procedure, shortened: as §1

Tov112D = test: as above; settings: Gynecologic cancer cell panel viability, ATPlite luminescence, 48 h; series mostly up to 57.5 µM
Procedure, shortened: as §1

SKOV3 = test: as above; settings: Gynecologic cancer cell panel viability, ATPlite luminescence, 48 h; series mostly up to 57.5 µM
Procedure, shortened: as §1

CC(=O)NCCCCn1c2c(c3ccccc31)C(=O)NCC2
inactive: outcome (NIH3T3) | Potency (C33A) | Potency (CAOV3) | Potency (CASKI) | Potency (Es-2) | Potency (HeLa) | Potency (Hek293T) | Potency (JEG-3) | Potency (OV90) | Potency (PA-1) | Potency (Tov-21-G) | Potency (Tov112D)

OC[C@H]1O[C@@H](Oc2cc(O)cc(/C=C/c3ccc(O)cc3)c2)[C@H](O)[C@@H](O)[C@@H]1O
inactive: outcome (NIH3T3) | Potency (C33A) | Potency (CAOV3) | Potency (CASKI) | Potency (OV90)

CC(C)=CCC[C@](C)(O[C@@H]1O[C@H](CO[C@@H]2OC[C@@H](O)[C@H](O)[C@H]2O)[C@@H](O)[C@H](O)[C@H]1O)[C@H]1CC[C@]2(C)[C@@H]1[C@H](O)C[C@@H]1[C@@]3(C)CC[C@H](O[C@@H]4O[C@H](CO)[C@@H](O)[C@H](O)[C@H]4O[C@@H]4O[C@H](CO)[C@@H](O)[C@H](O)[C@H]4O)C(C)(C)[C@@H]3CC[C@]12C
inactive: outcome (NIH3T3) inactive [at 17.4 µM] | Potency (C33A) | Potency (CAOV3) | Potency (CASKI) | Potency (Es-2) | Potency (HeLa) | Potency (Hek293T) | Potency (JEG-3) | Potency (OV90) | Potency (SKOV3) | Potency (Tov-21-G) | Potency (Tov112D)

CNC(=O)O[C@H]1COc2ccc(N3CCN(C4COC4)CC3)cc2[C@@H]1NC(=O)c1ccc(F)cc1
inactive: outcome (NIH3T3) | Potency (C33A) | Potency (CAOV3) | Potency (CASKI) | Potency (Es-2) | Potency (HeLa) | Potency (Hek293T) | Potency (JEG-3) | Potency (OV90) | Potency (PA-1) | Potency (Tov-21-G) | Potency (Tov112D)

COc1ccc2cc(OCC3(C(=O)O)CN(C(=O)c4ccc(F)cc4)C3)ccc2c1
inactive: outcome (NIH3T3) | Potency (C33A) | Potency (CAOV3) | Potency (CASKI) | Potency (Es-2) | Potency (HeLa) | Potency (Hek293T) | Potency (JEG-3) | Potency (OV90) | Potency (PA-1) | Potency (Tov-21-G) | Potency (Tov112D)

CC1CCC2(C(=O)OC3OC(CO)C(O)C(O)C3O)CCC3(C)C(=CCC4C5(C)CC(O)C(O)C(C)(C(=O)O)C5CCC43C)C2C1(C)O (stereo unspecified)
inactive: outcome (NIH3T3) inactive [at 17.4 µM] | Potency (C33A) | Potency (CAOV3) | Potency (CASKI) | Potency (Es-2) | Potency (HeLa) | Potency (Hek293T) | Potency (JEG-3) | Potency (OV90) | Potency (SKOV3) | Potency (Tov-21-G) | Potency (Tov112D)

C=C(C)C1CC2(CO)C(=CC1=O)CCC(O)C2C (stereo unspecified)
inactive: outcome (NIH3T3) | Potency (C33A) | Potency (CAOV3) | Potency (CASKI) | Potency (Es-2) | Potency (HeLa) | Potency (Hek293T) | Potency (JEG-3) | Potency (OV90) | Potency (PA-1) | Potency (Tov-21-G) | Potency (Tov112D)

CC1NC(=O)CNC(=O)C(C(C)C)NC(=O)C2CCCN2C(=O)C(C(C)C)NC(=O)C(Cc2c[nH]c3ccccc23)NC1=O (stereo unspecified) (cyclo(GAWVPV); configuration not given here)
inactive: outcome (NIH3T3) inactive [at 17.4 µM] | Potency (C33A) | Potency (CAOV3) | Potency (CASKI) | Potency (Es-2) | Potency (HeLa) | Potency (Hek293T) | Potency (JEG-3) | Potency (OV90) | Potency (PA-1) | Potency (Tov-21-G) | Potency (Tov112D)

CC1C(=O)CC2C3C(O)CC(C(=O)O)C12CC3(C)C (stereo unspecified)
inactive: Potency (C33A) | Potency (CAOV3) | Potency (CASKI) | Potency (Es-2) | Potency (HeLa) | Potency (Hek293T) | Potency (JEG-3) | Potency (OV90) | Potency (PA-1) | Potency (SKOV3) | Potency (Tov-21-G) | Potency (Tov112D)

CC1(C)CCC2(C(=O)OC3OC(COC4OC(CO)C(O)C(O)C4O)C(O)C(O)C3O)CCC3(C)C(=CCC4C5(C)CCC(O)C(C)(C(=O)O)C5CCC43C)C2C1O (stereo unspecified)
inactive: activity change, negative = cytotoxicity (C33A) 2.23% [at 11.6 µM] | activity change, negative = cytotoxicity (CAOV3) 3.42% [at 11.6 µM] | activity change, negative = cytotoxicity (CASKI) 3.04% [at 11.6 µM] | activity change, negative = cytotoxicity (Es-2) 4.39% [at 11.6 µM] | activity change, negative = cytotoxicity (HeLa) -15.3% [at 11.6 µM] | activity change, negative = cytotoxicity (Hek293T) 4.46% [at 11.6 µM] | activity change, negative = cytotoxicity (JEG-3) -2.36% [at 11.6 µM] | activity change, negative = cytotoxicity (OV90) 0.278% [at 11.6 µM] | activity change, negative = cytotoxicity (PA-1) -2.93% [at 11.6 µM] | activity change, negative = cytotoxicity (SKOV3) 21% [at 11.6 µM] | activity change, negative = cytotoxicity (Tov-21-G) 0.669% [at 11.6 µM] | activity change, negative = cytotoxicity (Tov112D) -1.2% [at 11.6 µM]

Cc1nn(C)c(COc2ccc(N3CCN(S(=O)(=O)N(C)C)CC3)cc2)c1-c1cccc2c(CCCOc3cccc4ccccc34)c(C(=O)O)n(CCN3CCOCC3)c12
inactive: Potency (C33A) | Potency (CAOV3) | Potency (CASKI) | Potency (Es-2) | Potency (HeLa) | Potency (Hek293T) | Potency (JEG-3) | Potency (OV90) | Potency (PA-1) | Potency (SKOV3) | Potency (Tov-21-G) | Potency (Tov112D)

O=C(CCCCc1ccc2ccccc2c1)C(F)(F)F
inactive: outcome (NIH3T3) inactive [at 92 µM] | Potency (C33A) | Potency (CASKI) | Potency (Es-2) | Potency (HeLa) | Potency (Hek293T) | Potency (JEG-3) | Potency (OV90) | Potency (PA-1) | Potency (SKOV3) | Potency (Tov-21-G) | Potency (Tov112D)

NC1CCC(N[C@@H]2C[C@H]2c2ccccc2)CC1 (stereo partly specified)
inactive: outcome (NIH3T3) | Potency (C33A) | Potency (CASKI) | Potency (Es-2) | Potency (HeLa) | Potency (Hek293T) | Potency (JEG-3) | Potency (OV90) | Potency (PA-1) | Potency (SKOV3) | Potency (Tov-21-G) | Potency (Tov112D)

O=C(O)[C@H]1CCCC[C@H]1C(=O)N1CCc2ccccc2[C@H]1CN1C(=O)c2ccccc2C1=O
inactive: Potency (C33A) | Potency (CAOV3) | Potency (CASKI) | Potency (Es-2) | Potency (HeLa) | Potency (Hek293T) | Potency (JEG-3) | Potency (OV90) | Potency (PA-1) | Potency (SKOV3) | Potency (Tov-21-G) | Potency (Tov112D)
